Reference: PubChem BioAssay (NCATS)
Results filed as inconclusive are left out. Active and inactive are the calls of the source. The call rests on the fitted dose curve; in most records, active means well fitted curve in the direction sought with a large enough effect; inconclusive means small, poorly fitted or top-dose-only effect, or another doubt; inactive means no such curve, though single readings can be large; an effect the other way counts as inactive or inconclusive.

Legend:
[1] = biological target: Rap guanine nucleotide exchange factor 3 (Homo sapiens) (UniProt O95398); assay: Confirmatory qHTS for agonist of cAMP-regulated guanine nucleotide exchange factor 3 (EPAC1) (AID 1645881);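 further: EPAC1 catalysed release of BODIPY-GDP from Rap1B seen as fluorescence loss; 100% = effect of cAMP agonist control; nearly all actives have a fitted effect of over 75% in size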
[2] = biological target: Rap guanine nucleotide exchange factor 4 (Homo sapiens) (UniProt Q8WZA2); assay: Confirmatory qHTS for agonist of cAMP-regulated guanine nucleotide exchange factor 4 (EPAC2) (AID 1645884);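 further: nucleotide exchange releases bodipy-GDP from Rap1 and this lowers its fluorescence; on the % scale 0 is the no-effect control and ±100 the full control effect; nearly all actives have a fitted effect of over 65% in size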
[3] = biological target: Rap guanine nucleotide exchange factor 4 (Homo sapiens) (UniProt Q8WZA2); assay: Confirmatory qHTS for antagonist of cAMP-regulated guanine nucleotide exchange factor 4 (EPAC2) (AID 1645885); further: nearly all actives have a fitted effect of over 25% in size; on activity change, negative = inhibition: on the % scale 0 is the no-effect control and ±100 the full control effect
[4] = biological target: Rap guanine nucleotide exchange factor 3 (Homo sapiens) (UniProt O95398); assay: Counterscreen qHTS for antagonist of cAMP-regulated guanine nucleotide exchange factor 3 (EPAC1) (AID 1645888);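 further: fluorescence loss as bound BODIPY-GDP is released from Rap1B; % of control where 0% means no effect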
Method in brief: (§1)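 Rap1B–BODIPY-GDP (250 nM) with 50 uM GDP; compounds pin-transferred to 9.74 nM–152 uM final (activator) or from 7.32 nM upwards (inhibitor). Fluorescence Ex/Em 480/540 nm read at 5 and 30 min, then after adding cAMP or buffer, at room temperature.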

[5] = biological target: Rap guanine nucleotide exchange factor 3 (Homo sapiens) (UniProt O95398); assay: Counterscreen qHTS for agonist of cAMP-regulated guanine nucleotide exchange factor 3 (EPAC1) (AID 1645889); further: % of control where 0% means no effect; nearly all actives have a fitted effect of over 40% in size
Method in brief: as §1

Chain of Rap guanine nucleotide exchange factor 3 (Homo sapiens) (O95398 whole entry, looked up): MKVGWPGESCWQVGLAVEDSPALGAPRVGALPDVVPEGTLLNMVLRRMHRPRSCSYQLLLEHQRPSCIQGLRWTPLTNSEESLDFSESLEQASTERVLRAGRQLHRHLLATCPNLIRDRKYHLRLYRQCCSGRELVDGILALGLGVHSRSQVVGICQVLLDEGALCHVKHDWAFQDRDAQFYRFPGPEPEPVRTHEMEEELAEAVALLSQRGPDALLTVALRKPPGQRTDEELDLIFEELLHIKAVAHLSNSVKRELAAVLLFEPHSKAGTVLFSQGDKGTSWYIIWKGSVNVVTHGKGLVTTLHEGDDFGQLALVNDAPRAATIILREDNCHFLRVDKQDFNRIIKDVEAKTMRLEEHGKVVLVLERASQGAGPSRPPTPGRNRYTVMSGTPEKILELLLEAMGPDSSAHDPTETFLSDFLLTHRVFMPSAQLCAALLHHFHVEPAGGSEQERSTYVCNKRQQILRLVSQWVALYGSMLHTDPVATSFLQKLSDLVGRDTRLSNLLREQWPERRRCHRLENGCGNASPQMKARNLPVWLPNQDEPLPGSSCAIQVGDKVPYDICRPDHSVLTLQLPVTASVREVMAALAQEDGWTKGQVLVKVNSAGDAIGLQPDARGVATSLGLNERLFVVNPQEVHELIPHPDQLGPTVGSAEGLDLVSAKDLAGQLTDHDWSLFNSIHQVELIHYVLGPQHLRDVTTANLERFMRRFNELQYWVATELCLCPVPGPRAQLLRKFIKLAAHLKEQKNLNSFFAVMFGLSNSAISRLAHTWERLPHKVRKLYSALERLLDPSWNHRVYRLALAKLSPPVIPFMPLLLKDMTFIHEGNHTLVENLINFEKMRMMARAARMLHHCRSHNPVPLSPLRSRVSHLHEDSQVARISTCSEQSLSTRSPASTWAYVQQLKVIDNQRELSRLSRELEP
Chain of Rap guanine nucleotide exchange factor 4 (Homo sapiens) (Q8WZA2 whole entry, looked up): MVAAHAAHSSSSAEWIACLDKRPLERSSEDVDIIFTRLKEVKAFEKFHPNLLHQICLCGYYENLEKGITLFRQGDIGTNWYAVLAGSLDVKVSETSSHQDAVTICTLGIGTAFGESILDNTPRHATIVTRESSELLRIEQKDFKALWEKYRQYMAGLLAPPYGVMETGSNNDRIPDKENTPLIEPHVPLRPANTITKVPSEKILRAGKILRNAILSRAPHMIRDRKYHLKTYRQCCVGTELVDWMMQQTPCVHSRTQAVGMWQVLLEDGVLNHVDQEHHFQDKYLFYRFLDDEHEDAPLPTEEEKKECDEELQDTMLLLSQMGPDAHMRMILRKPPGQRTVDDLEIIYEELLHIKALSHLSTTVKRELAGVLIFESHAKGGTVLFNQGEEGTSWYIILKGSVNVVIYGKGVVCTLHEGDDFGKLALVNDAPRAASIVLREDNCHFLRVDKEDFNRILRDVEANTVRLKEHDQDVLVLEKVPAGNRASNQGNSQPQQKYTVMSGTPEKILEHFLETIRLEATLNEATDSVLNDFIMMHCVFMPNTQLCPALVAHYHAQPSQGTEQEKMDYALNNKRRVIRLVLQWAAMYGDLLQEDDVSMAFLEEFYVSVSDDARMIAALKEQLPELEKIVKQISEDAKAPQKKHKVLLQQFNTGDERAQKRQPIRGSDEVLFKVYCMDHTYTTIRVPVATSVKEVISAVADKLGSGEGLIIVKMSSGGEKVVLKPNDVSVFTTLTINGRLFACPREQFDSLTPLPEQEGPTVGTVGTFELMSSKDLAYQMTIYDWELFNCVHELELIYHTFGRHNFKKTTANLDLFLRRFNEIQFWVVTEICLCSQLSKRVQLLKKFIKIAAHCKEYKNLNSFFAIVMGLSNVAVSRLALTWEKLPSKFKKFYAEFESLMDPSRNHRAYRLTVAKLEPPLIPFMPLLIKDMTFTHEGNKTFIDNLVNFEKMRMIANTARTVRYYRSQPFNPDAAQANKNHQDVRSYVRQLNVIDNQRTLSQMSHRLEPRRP

Cc1ccccc1C(=O)Nc1sc2c(c1C(=O)N1CCCCC1)CCC(C)C2 (stereo unspecified)
inactive: Potency [1] | Potency [2] | Potency [3] | Potency [4]

Cc1c(C)c2ccc(OCC(=O)Nc3ccc(S(N)(=O)=O)cc3)c(C)c2oc1=O
inactive: Potency [1] | Potency [2] | Potency [3] | Potency [4]

CCc1ccc2occ(CC(=O)Nc3ccc(C)c(C)c3)c2c1
inactive: Potency [1] | Potency [2] | Potency [3] | Potency [4]

CCOC(=O)c1cnc2ccc(C(=O)OC)cc2c1Nc1ccccc1CC
inactive: Potency [1] | Potency [2] | Potency [3] | Potency [4]

CC(C)CC(NS(=O)(=O)OCC(Cl)(Cl)Cl)c1ccccc1 (stereo unspecified)
inactive: Potency [1] | activation [2] 5.17% [at 17.1 µM, percent relative to cAMP agonist control] | Potency [3] | activity change, negative = inhibition [4] -22.9% [at 30.8 µM]

COc1ccc(NC(=O)CSc2sc3c(O)cc(=O)[nH]c3c2C#N)c(OC)c1
inactive: Potency [1] | activation [2] 3.92% [at 17.1 µM, percent relative to cAMP agonist control] | Potency [3] | activity change, negative = inhibition [4] -13.9% [at 30.8 µM]

CC(=O)N1N=C(c2ccc(Cl)cc2)CC1c1ccc([N+](=O)[O-])cc1 (stereo unspecified)
inactive: Potency [1] | activation [2] 7.36% [at 17.1 µM, percent relative to cAMP agonist control] | Potency [3] | activity change, negative = inhibition [4] 2.9% [at 30.8 µM]

C=CCN1C(=O)[C@@H]2Cc3c([nH]c4ccccc34)C(c3ccc(O)cc3)N2C1=S (stereo partly specified)
inactive: Potency [1] | Potency [2] | Potency [3] | Potency [4]

O=C(CSc1nnc(-c2cnccn2)n1Cc1ccco1)c1ccc(Cl)cc1
inactive: Potency [1] | Potency [2] | Potency [3] | Potency [4]

O=C(CSc1nc2ccc(Cl)cc2[nH]1)N1CCN(C(=O)c2ccco2)CC1
inactive: Potency [1] | Potency [2] | Potency [3] | Potency [4]

O=C1NC(=O)C(=Cc2ccccc2[N+](=O)[O-])S1
inactive: Potency [1] | activation [2] 5.36% [at 17.1 µM, percent relative to cAMP agonist control] | Potency [3] | activity change, negative = inhibition [4] 0.254% [at 30.8 µM]

CCN1CCc2c(sc(NC(=O)c3cc4ccccc4cc3OC)c2C(N)=O)C1
inactive: Potency [1] | activation [2] 8.91% [at 17.1 µM, percent relative to cAMP agonist control] | Potency [3] | activity change, negative = inhibition [4] -3.83% [at 30.8 µM]

CCOC(=O)c1ccc(NC(=O)CC2Nc3cccc4cccc(c34)NC2=O)cc1 (stereo unspecified)
inactive: Potency [1] | Potency [2] | Potency [3] | Potency [4]

COc1ccc(/C=C/C(=O)Oc2ccc(C)c(C)c2)cc1OC
inactive: Potency [1] | Potency [2] | Potency [3] | Potency [4]

COc1ccccc1Nc1cc2cc(Br)ccc2c(=O)[nH]1
inactive: Potency [1] | Potency [2] | Potency [3] | Potency [4]

O=C(CN1C(=O)/C(=C2/SC(=S)N(CCS(=O)(=O)O)C2=O)c2ccccc21)Nc1cccc(C(F)(F)F)c1
inactive: Potency [1] | activation [2] 2.25% [at 17.1 µM, percent relative to cAMP agonist control] | Potency [3] | activity change, negative = inhibition [4] -24.5% [at 30.8 µM]

CC(C)CCn1c(Oc2ccccc2Cl)nc2c1c(=O)n(C)c(=O)n2C
inactive: Potency [1] | Potency [2] | Potency [3] | Potency [4]

COc1ccc(CN(C(=O)c2cccs2)c2nccs2)cc1OC
inactive: Potency [1] | Potency [2] | Potency [3] | Potency [4]

COc1cc(OC)cc(C(=O)Nc2ccc(NC(=O)c3ccco3)c(Cl)c2)c1
inactive: Potency [1] | Potency [2] | Potency [3] | Potency [4]

CCOc1ccccc1Oc1ncnc2c1oc1ccccc12
inactive: Potency [1] | Potency [2] | outcome [3] inactive [at 12.7 µM] | Potency [4]

COc1cc2c(cc1OC)C(c1ccc(Cl)cc1)N(c1ccc(C)c(F)c1)C(=O)C2 (stereo unspecified)
inactive: Potency [1] | Potency [2] | outcome [3] inactive [at 12.7 µM] | Potency [4]

CS/C(=C\C(=O)c1ccco1)Nc1ccccc1Cl
inactive: Potency [1] | Potency [2] | Potency [3] | Potency [4]

CCCN1C(=O)c2ccccc2NC1c1ccc(OC)c(CSc2ccccn2)c1 (stereo unspecified)
inactive: Potency [1] | Potency [2] | Potency [3] | Potency [4] | Potency [5]

COc1ccccc1-c1oc2ccccc2c1C#CC(C)(C)O
inactive: Potency [1] | Potency [2] | Potency [3] | Potency [4]

COc1ccc(OC)c(C(=O)c2coc3cc(Br)c(O)c(Br)c23)c1
inactive: Potency [1] | Potency [2] | Potency [3] | Potency [4]

CCOC(=O)Cc1csc(NC(=O)COc2ccc3ccccc3c2)n1
inactive: Potency [1] | activation [2] 9.25% [at 17.1 µM, percent relative to cAMP agonist control] | Potency [3] | activity change, negative = inhibition [4] 5.57% [at 30.8 µM] | activation [5] 21.1% [at 30.8 µM]
